IP6K1 inh = inhibitors of human IP6K1 | Q92551 | IP6K1 kinase, ADP-Glo luminescence, 2 h; active compounds read low | activity change, % (series mostly up to about 58 µM) | 140,000 compounds, 0.81% hits | AID 1645851; in the data active = activity change below about -25%
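ADP-Glo luminescence measures ADP made by human IP6K1 during a 2 h RT reaction with ATP/IP6 (mix at 1.3 mM/130 uM); top library doses 57.5 and 19.1 uM final.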
KDM5B inh = KDM5B demethylase inhibition; Q9UGL1; KDM5B demethylase, FDH-coupled NADH fluorescence (FDH is formaldehyde dehydrogenase); Potency, µM (series often up to 57.7 µM), usual class: inhibitors; 220,000 compounds, 2.6% hits; AID 1347165; note: nearly all actives have a fitted effect of over 70% in size
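Inhibition is measured as reduced NADH fluorescence generation from FDH coupling to formaldehyde release. Truncated KDM5BΔAP at 200 nM final acts on H3K4me3 peptide (12.5 µM in substrate mix) in pH 7.5 HEPES buffer with Tween-20, 30 min, room temperature.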
SNCA viab count = counter-screen for SNCA expression inhibitors: cell viability. HEK-293-SNCA-luc viability, GF-AFC fluorescence, 24 h. Potency, µM (series often up to 57.1 µM), usual class: cytotoxic. 150,000 compounds, 0.12% hits. AID 1671193; note: nearly all actives have a fitted effect of over 30% in size
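HEK-293-SNCA-luc cells (1500/well) plated 24 h, then exposed 24 h to a dilution series; GF-AFC added 30 min at 37C, fluorescence 405/540 nm; normalised to medium-only and DMSO wells, Hill fit.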
SNCA expr inh = reduces expression of the alpha-synuclein gene; HEK-293 SNCA-luciferase knock-in, luminescence, 24 h; Potency, µM (highest dose often 57.2 µM), most hits filed as inhibitors; 140,000 compounds, 0.17% hits; AID 1671194; note: nearly all actives have a fitted effect of over 45% in size
A number is an active result; i = inactive; ? = inconclusive; nt = no result given; [ ] = dose if it differs, or a comment. Only some compounds are listed: those with a hit (about 2.8% of all), similar ones and a draw of the others. Unless noted, calls come from the whole dose curve; as a rule, active = well fitted curve in the direction sought with a large enough effect; inconclusive = small, poorly fitted or top-dose-only effect, or another doubt; inactive = no such curve, though single readings can be large; an effect the other way counts as inactive or inconclusive.

SMILES	IP6K1 inh	KDM5B inh	SNCA viab count	SNCA expr inh
CCc1cccc(NC(=O)Cn2c(=O)n(Cc3ccccc3)c(=O)c3c(C)c(C(=O)N(C)C)sc32)c1	i	i	i	13µM
CN(Cc1cc2ccccc2s1)C(=O)c1cc(CN2CCCC(O)C2)on1 (configuration not stated)	i	i	i	i
CC(C)n1nc(OC(C)(C)C(=O)NCCc2ccccn2)c2cc(CN3CCOCC3)ccc21	i	28µM	i	i
O=C(CCc1cc(Cl)no1)N1CCc2nc3cc(-c4ccccc4)[nH]n3c(=O)c2C1	i	7.9µM	i	?
Cn1ccc(C(=O)NCc2nnc3n2C(C(=O)NCC2CC2)CC3)n1 (configuration not stated)	i	100µM	i	i
O=C(COC(=O)C1CC2CCCC(C1)C2=O)Nc1ccc([N+](=O)[O-])cc1C(F)(F)F (configuration not stated)	nt	i	nt	nt
CN(CCNC(=O)c1cccnc1N1CC2CC(C1)[C@H]1CCCC(=O)N1C2)C1CCCCC1 (some centres not stated)	i	31.6µM	i	i
Cc1ccc(-c2ccc(OC(=O)c3ccc(C)c(C)c3)cc2)cc1	nt	i	nt	nt
CN1CCN(c2ccc(-c3cn(C)c(=O)n4cc(CNc5ccccc5)nc34)cn2)CC1	i	28µM	i	i
COc1ccc(CCC(=O)N[C@@H]2CN(c3ncccn3)C[C@H]2CO)cc1	i	22µM	i	i
COc1ccccc1CC(=O)N[C@@H]1CN(c2ncccn2)C[C@H]1CN(C)C	i	22µM	i	i
COc1ccc(-c2cnc3n[nH]c(-c4ccc(F)cc4C)c3n2)cn1	i	28µM	i	i
COc1cc(O)c2c(c1)C1OC1C[C@H](O)[C@H](O)C(=O)/C=C\C[C@H](C)OC2=O (some centres not stated)	i	nt	12µM	nt
Cc1ccc(NC(=O)CC2C(=O)OCCN2Cc2ccccc2)cc1Cl (configuration not stated)	nt	i	nt	nt
CCc1noc(-c2cccn3c(CNC(=O)c4ccccn4)nnc23)n1	i	25µM	i	i
CC(C)/C(=N\NC(=O)c1ccc(C(C)(C)C)cc1)c1ccccc1	nt	i	nt	nt
COc1ccccc1Nc1cnc2ccc(-c3ccc(F)cc3)nn12	i	?	i	?
O=[S+]1([O-])NC2(CCN(Cc3cccnc3)CC2)CNc2ccccc21	i	i	i	i
Cc1ccc2c(c1)OC(c1ccc3c(c1)OCCO3)CC2=O (configuration not stated)	nt	i	nt	nt
COC(=O)[C@@H]1Cc2ncn(Cc3ccc(Cl)cc3)c2CN1S(=O)(=O)c1ccc(OC)cc1	i	i	i	i
CN(C)C[C@@H]1CN(c2ncccn2)C[C@H]1NC(=O)c1ccc2[nH]ccc2c1	i	32µM	i	i
Cc1nc(N2CCC(NC(=O)c3cccc4[nH]ccc34)CC2)cc(C(F)(F)F)n1	i	28µM	i	i
Cn1cc(Nc2ccc(Cl)cc2)c2nc(CN3CC[S+](=O)([O-])CC3)cn2c1=O	i	28.2µM	i	i
O=C(N[C@H](Cc1ccccc1)C1CC(O)C1)c1cnn(Cc2ccccc2)c1 (some centres not stated)	i	i	i	i
CC(=O)N1CCN(C(=O)C2CCCN(c3nc4ncccc4o3)C2)CC1 (configuration not stated)	i	?	i	i
SMILES	IP6K1 inh	KDM5B inh	SNCA viab count	SNCA expr inh
COc1ccc(-c2cc3c(=O)n(CCNC(=O)c4ccc(F)c(F)c4)ccn3n2)cc1	i	?	i	i
CC(=O)N1CCN(c2cncc(C(=O)N3CCOCC3)n2)CC(O)C1 (configuration not stated)	i	22.4µM	i	i
C#CCNC(=O)c1nc(C(C)(C)C)c2cnccn12	i	50µM	i	i
COc1cc(SC)ccc1C(=O)N[C@H]1C[C@H]2C(=O)Nc3ccc(-c4ccc5c(c4)OCO5)cc3C(=O)N2C1	i	32µM	i	i
Cc1ccc2c(C(=O)NCCc3cccs3)cc(NC(=O)C3CCC3)cc2n1	i	?	i	i
Cn1nc(-c2ccc(N3CCCCC3)c([N+](=O)[O-])c2)c2ccccc2c1=O	nt	i	nt	nt
CC1=C[C@@H](CN2CCC[C@H]2CO)[C@H](C(C)C)C[C@H]1Cc1nnc(-c2ccc(N(C)C)cc2)o1	i	11µM	i	i
COc1ccc(-c2ccc3nnc(CNC(=O)c4cc(F)ccc4F)n3n2)cc1	i	28µM	i	i
c1ccc(COc2ccc(Oc3cc(-c4nc5ccccc5s4)c4ccccc4n3)cc2)cc1	nt	i	nt	nt
Cc1cc(C)c(CNC(=O)c2nc(-c3cncnc3)cc3c2ccn3C(C)C)c(=O)[nH]1	i	32µM	i	i
CCN(CC)S(=O)(=O)c1cc(NS(=O)(=O)c2ccc3ccccc3c2)ccc1C	nt	i	nt	nt
COc1ccccc1-c1[nH]nc2ncc(-c3ccccc3F)nc12	i	35µM	i	i
CC(C)CCN1CCc2nc(C(C)C)nc(-c3ccc(O)cc3)c2C1	i	nt	i	i
COCCOC1CCOC2(CCN(C(=O)CCn3nc(C)cc3C)CC2)C1 (configuration not stated)	i	i	i[12.5 µM]	i
Cc1ccc(COc2c(Br)cc(/C=C(\C#N)c3nc4ccc(C)cc4[nH]3)cc2Br)cc1	nt	i	nt	nt

Source: PubChem
